ChEMBL document CHEMBL1157539, “Thousands of chemical starting points for antimalarial lead identification” (Nature, 2010)

What was measured:
Format in all cases: functional
Plasmodium falciparum [1] = assay: GSK_TCMDC: Inhibition of Plasmodium falciparum 3D7 in whole red blood cells, using parasite LDH activity as an index of growth. Test compounds present at 2uM
Plasmodium falciparum [2] = assay: GSK_TCMDC: Inhibition of Plasmodium falciparum Dd2 in whole red blood cells, using parasite LDH activity as an index of growth. Test compounds present at 2uM
HepG2 = assay: GSK_TCMDC: Percent inhibition of human HepG2 cell line. Test compounds present at 10uM.

Oc1ccccc1CN(CCCN(Cc1ccccn1)Cc1ccccc1O)Cc1ccccn1
Inhibition (Plasmodium falciparum [1]): 92%
Inhibition (Plasmodium falciparum [2]): 92%
Inhibition (HepG2): 64%

COc1cccc(-c2csc(C(=O)NC3CCCCN(Cc4ccc(C(C)(C)C)cc4)C3)c2)c1.O=C(O)C(F)(F)F (stereo not drawn)
Inhibition (Plasmodium falciparum [1]): 97%
Inhibition (Plasmodium falciparum [2]): 66%
Inhibition (HepG2): 9%

CCCNC(=O)c1cncc(-c2cccc(CNC3Cc4ccccc4C3)c2)c1.O=C(O)C(F)(F)F
Inhibition (Plasmodium falciparum [1]): 100%
Inhibition (Plasmodium falciparum [2]): 2%
Inhibition (HepG2): 0%

Cc1cc(OCC2CCN(c3ccc(C(=O)NC4CC4)cn3)CC2)ccc1F
Inhibition (Plasmodium falciparum [1]): 94%
Inhibition (Plasmodium falciparum [2]): 95%
Inhibition (HepG2): 6%

Cc1ncc([N+](=O)[O-])n1CCOC(=O)NC(Nc1ccc(Br)cc1)C(Cl)(Cl)Cl (stereo not drawn)
Inhibition (Plasmodium falciparum [1]): 99%
Inhibition (Plasmodium falciparum [2]): 100%
Inhibition (HepG2): 0%

O=C(c1cccs1)N1CCN(c2ccc([N+](=O)[O-])c(NC3CC3)c2)CC1
Inhibition (Plasmodium falciparum [1]): 100%
Inhibition (Plasmodium falciparum [2]): 95%
Inhibition (HepG2): 0%

CCC(NCc1ccc(-c2cncc(C(=O)NCC(C)C)c2)cc1)c1ccccc1.O=C(O)C(F)(F)F (stereo not drawn)
Inhibition (Plasmodium falciparum [1]): 86%
Inhibition (Plasmodium falciparum [2]): 8%
Inhibition (HepG2): 14%

Cc1ccc(S(=O)(=O)N2CCN(C(=O)c3cc(-c4ccccc4)n[nH]3)CC2)cc1
Inhibition (Plasmodium falciparum [1]): 91%
Inhibition (Plasmodium falciparum [2]): 88%
Inhibition (HepG2): 0%

CCc1cn2c3c(cc(C(=O)N[C@@H](Cc4ccccc4)[C@H](O)CNC4CCOCC4)cc13)N(C)S(=O)(=O)C2.O=CO
Inhibition (Plasmodium falciparum [1]): 99%
Inhibition (Plasmodium falciparum [2]): 98%
Inhibition (HepG2): 13%

O=C(Nc1nc(-c2ccccn2)cc2ccccc12)c1cccc(Cl)c1
Inhibition (Plasmodium falciparum [1]): 96%
Inhibition (Plasmodium falciparum [2]): 72%
Inhibition (HepG2): 59%

COc1ccc2ncc(F)c(CCN3CCC[C@H](CNCc4ccc5c(n4)NC(=O)CS5)C3)c2n1.Cl
Inhibition (Plasmodium falciparum [1]): 96%
Inhibition (Plasmodium falciparum [2]): 34%
Inhibition (HepG2): 16%

COC(=O)c1ccc(CN2CCC(N(Cc3cccc(Oc4ccccc4)c3)S(=O)(=O)c3ccc(NC(C)=O)cc3)CC2)cc1
Inhibition (Plasmodium falciparum [1]): 82%
Inhibition (Plasmodium falciparum [2]): 86%
Inhibition (HepG2): 0%

CN(C)Cc1cccc(-c2ccc(NC(=O)c3ccc4c(=O)n(CCN5CCCCC5)cnc4c3)cc2)c1
Inhibition (Plasmodium falciparum [1]): 100%
Inhibition (Plasmodium falciparum [2]): 67%
Inhibition (HepG2): 23%

Cc1ccc([S+]([O-])Cc2ccc(Cl)cc2)cc1 (stereo not drawn)
Inhibition (Plasmodium falciparum [1]): 98%
Inhibition (Plasmodium falciparum [2]): 5%
Inhibition (HepG2): 8%

CN(c1ccc(NC(=O)Nc2cc(C(F)(F)F)ccc2F)cc1)c1ccnc(NCCN2CCCC2)n1.O=C(O)C(F)(F)F
Inhibition (Plasmodium falciparum [1]): 93%
Inhibition (Plasmodium falciparum [2]): 1%
Inhibition (HepG2): 94%

CCOC(=O)C(C(=O)OCC)c1nc(C)ns1
Inhibition (Plasmodium falciparum [1]): 99%
Inhibition (Plasmodium falciparum [2]): 0%
Inhibition (HepG2): 10%

CC(C)CCCC(C)NC[C@@H](O)[C@H](Cc1ccccc1)NC(=O)c1cc(N2CCCC2=O)cc(N(c2ccccc2)S(C)(=O)=O)c1 (stereo partly drawn)
Inhibition (Plasmodium falciparum [1]): 99%
Inhibition (Plasmodium falciparum [2]): 97%
Inhibition (HepG2): 17%

COc1cccc(OC)c1CN1CCC(N(C)CCCCCCCCCN2CCC(OC(=O)Nc3ccccc3-c3ccccc3)CC2)CC1
Inhibition (Plasmodium falciparum [1]): 98%
Inhibition (Plasmodium falciparum [2]): 98%
Inhibition (HepG2): 100%

CCC1N=C(N)N=C(N)N1OCc1cccc2ccccc12 (stereo not drawn)
Inhibition (Plasmodium falciparum [1]): 93%
Inhibition (Plasmodium falciparum [2]): 1%
Inhibition (HepG2): 66%

N#Cc1nc2ccc(OCCN(Cc3ccccc3C(F)(F)F)c3ccc(C#N)c(C(F)(F)F)c3)cc2s1
Inhibition (Plasmodium falciparum [1]): 93%
Inhibition (Plasmodium falciparum [2]): 47%
Inhibition (HepG2): 23%

Cc1cc(N[C@@H](Cc2ccccc2)C(=O)NC2CCCC2)nc(NCC2CCCCC2)n1.O=C(O)C(F)(F)F
Inhibition (Plasmodium falciparum [1]): 100%
Inhibition (Plasmodium falciparum [2]): 96%
Inhibition (HepG2): 18%

CCOC(=O)N[C@@H]1CN[C@@H](C#Cc2cc3c(Nc4ccc(OCc5cccc(F)c5)c(Cl)c4)ncnc3s2)C1
Inhibition (Plasmodium falciparum [1]): 86%
Inhibition (Plasmodium falciparum [2]): 13%
Inhibition (HepG2): 8%

O=C(O)C(F)(F)F.O=C(O)Cc1ccc(-c2c[nH]c3ncc(-c4cccc5ncccc45)cc23)cc1
Inhibition (Plasmodium falciparum [1]): 95%
Inhibition (Plasmodium falciparum [2]): 0%
Inhibition (HepG2): 7%

CCOC(=O)c1ccc(-c2c(C(F)(F)F)noc2-c2cc(CC)c(OC)cc2O)o1
Inhibition (Plasmodium falciparum [1]): 100%
Inhibition (Plasmodium falciparum [2]): 95%
Inhibition (HepG2): 0%

Cc1ccccc1C1CCN(C2CCC(NC(=O)/C=C/c3cc(F)ccc3C(F)(F)F)CC2)CC1 (stereo not drawn)
Inhibition (Plasmodium falciparum [1]): 98%
Inhibition (Plasmodium falciparum [2]): 25%
Inhibition (HepG2): 90%

Br.C=CCc1cc(C)ccc1OCCCON1C(N)=NC(N)=NC1(C)C
Inhibition (Plasmodium falciparum [1]): 96%
Inhibition (Plasmodium falciparum [2]): 96%
Inhibition (HepG2): 64%

CN(C)CCCNc1ncnc2c1[nH]c1ccc(Cl)cc12
Inhibition (Plasmodium falciparum [1]): 99%
Inhibition (Plasmodium falciparum [2]): 3%
Inhibition (HepG2): 2%

CN1CCN(CC(=O)Nc2ccc(-c3ccc(-c4nc5ccccc5[nH]4)s3)cc2)CC1
Inhibition (Plasmodium falciparum [1]): 100%
Inhibition (Plasmodium falciparum [2]): 49%
Inhibition (HepG2): 12%

CCCCOc1c(CCC)cc(Cc2cnc(N)nc2N)cc1CCC.Cl
Inhibition (Plasmodium falciparum [1]): 97%
Inhibition (Plasmodium falciparum [2]): 0%
Inhibition (HepG2): 27%

COc1ccc(CN(C)CCCSc2ccc(NC(=O)c3cccc4c(=O)cc(-c5ccccc5)[nH]c34)cc2)cc1OC
Inhibition (Plasmodium falciparum [1]): 93%
Inhibition (Plasmodium falciparum [2]): 94%
Inhibition (HepG2): 15%

Cc1cc(NS(=O)(=O)c2cccc(C(C)N3CCC(N4CCCC4)CC3)c2)ccc1C(C)C (stereo not drawn)
Inhibition (Plasmodium falciparum [1]): 100%
Inhibition (Plasmodium falciparum [2]): 53%
Inhibition (HepG2): 30%

CC(C)C(=O)ONC1=NC(=N)N(OCCCOc2cc(Cl)c(Cl)cc2Cl)C(C)(C)N1
Inhibition (Plasmodium falciparum [1]): 95%
Inhibition (Plasmodium falciparum [2]): 96%
Inhibition (HepG2): 64%

O=[N+]([O-])c1ccccc1/C=N/Nc1ccnc2cc(Cl)ccc12
Inhibition (Plasmodium falciparum [1]): 100%
Inhibition (Plasmodium falciparum [2]): 89%
Inhibition (HepG2): 0%

O=C(CCc1c[nH]cn1)Nc1cccc(-c2ccc(-c3nc4cc(F)ccc4[nH]3)s2)c1
Inhibition (Plasmodium falciparum [1]): 100%
Inhibition (Plasmodium falciparum [2]): 69%
Inhibition (HepG2): 17%

CC1(C)CCCN(Cc2c(O)ccc3c(O)c(-c4nc5ccccc5s4)c(=N)oc23)C1
Inhibition (Plasmodium falciparum [1]): 100%
Inhibition (Plasmodium falciparum [2]): 100%
Inhibition (HepG2): 20%

O=C(/C=C/c1ccc(Cl)c(Cl)c1)NCCCCCCN1CCCN(C(=O)Nc2cc(Cl)cc(Cl)c2)CC1
Inhibition (Plasmodium falciparum [1]): 98%
Inhibition (Plasmodium falciparum [2]): 2%
Inhibition (HepG2): 26%

CC(C)N1CCCN(C(=O)C2CCN(c3ccc(C(=O)N4CCCC4)cn3)CC2)CC1.Cl
Inhibition (Plasmodium falciparum [1]): 86%
Inhibition (Plasmodium falciparum [2]): 12%
Inhibition (HepG2): 41%

C[C@H](Cc1ccc(CCc2ccc(C[C@@H](C)NC[C@H](O)c3cccc(Cl)c3)cc2)cc1)NC[C@H](O)c1cccc(Cl)c1.Cl
Inhibition (Plasmodium falciparum [1]): 95%
Inhibition (Plasmodium falciparum [2]): 92%
Inhibition (HepG2): 100%

CCCCCCN1CCCN(Cc2ccc(C(=O)Nc3ccc(C(C)(C)C)cc3)cc2)CC1.O=C(O)C(F)(F)F
Inhibition (Plasmodium falciparum [1]): 100%
Inhibition (Plasmodium falciparum [2]): 32%
Inhibition (HepG2): 53%

COc1ccccc1CNc1nc(Nc2ccccc2C)nc2ccccc12
Inhibition (Plasmodium falciparum [1]): 100%
Inhibition (Plasmodium falciparum [2]): 67%
Inhibition (HepG2): 24%

CN1CCN(c2ccnc3ccc(NC(=O)Nc4ccc(-c5ccccc5)cc4)cc23)CC1
Inhibition (Plasmodium falciparum [1]): 99%
Inhibition (Plasmodium falciparum [2]): 41%
Inhibition (HepG2): 0%

Cc1nc2c(c(C)nn2C(C)(C)C)c(C)c1CCC(=O)Nc1ccc(CN2CCCC2)cc1
Inhibition (Plasmodium falciparum [1]): 89%
Inhibition (Plasmodium falciparum [2]): 5%
Inhibition (HepG2): 1%

CCCN(CC1CC1)c1ncc(-c2cccc(CNCc3ccccc3O)c2)cn1
Inhibition (Plasmodium falciparum [1]): 97%
Inhibition (Plasmodium falciparum [2]): 98%
Inhibition (HepG2): 15%

N#Cc1ccc(-c2ccc(C(=O)NCCCCN3CCC(c4cc(Br)c5c(c4OCC(N)=O)CCCC5)CC3)cc2)cc1
Inhibition (Plasmodium falciparum [1]): 100%
Inhibition (Plasmodium falciparum [2]): 89%
Inhibition (HepG2): 23%

CC(C)(C(=O)Nc1ccc(C2CCC(NCC3CC3)CC2)c(Cl)c1)c1cccc(OC(F)F)c1 (stereo not drawn)
Inhibition (Plasmodium falciparum [1]): 99%
Inhibition (Plasmodium falciparum [2]): 23%
Inhibition (HepG2): 34%

COc1ccc(-c2cnc(N)c(-c3nc4cc(Br)ccc4[nH]3)c2)cc1.O=C(O)C(F)(F)F
Inhibition (Plasmodium falciparum [1]): 100%
Inhibition (Plasmodium falciparum [2]): 3%
Inhibition (HepG2): 42%

Cc1cc(NC(=O)NCCN2CCC(NC(=O)c3cccc(Br)c3)C2)c2ccccc2n1.O=C(O)C(F)(F)F (stereo not drawn)
Inhibition (Plasmodium falciparum [1]): 100%
Inhibition (Plasmodium falciparum [2]): 60%
Inhibition (HepG2): 0%

O=C(CCN1C(=O)c2ccccc2C1=O)N1CCN(CC=Cc2ccccc2)CC1
Inhibition (Plasmodium falciparum [1]): 87%
Inhibition (Plasmodium falciparum [2]): 3%
Inhibition (HepG2): 10%

CC(C)n1nc(C(=O)N2CCN(c3ccccc3)CC2)c2ccccc2c1=O
Inhibition (Plasmodium falciparum [1]): 96%
Inhibition (Plasmodium falciparum [2]): 3%
Inhibition (HepG2): 34%

O=C(O)C(F)(F)F.O=S(=O)(NCCN1CCCC1)c1ccc(-c2ccc(CNCc3ccc(F)cc3)cc2)cc1F
Inhibition (Plasmodium falciparum [1]): 82%
Inhibition (Plasmodium falciparum [2]): 21%
Inhibition (HepG2): 40%

O=C(Nc1ccc(Cl)cn1)c1sc2ccccc2c1O
Inhibition (Plasmodium falciparum [1]): 99%
Inhibition (Plasmodium falciparum [2]): 18%
Inhibition (HepG2): 2%

COc1ccc2ncc(F)c([C@H](O)CN3CCC(NCc4ccc5c(c4)OCCO5)CC3)c2c1.Cl
Inhibition (Plasmodium falciparum [1]): 100%
Inhibition (Plasmodium falciparum [2]): 99%
Inhibition (HepG2): 1%

O=C(C=Cc1ccc(Cl)c(Cl)c1)NCCCCCN1CCC(CCNS(=O)(=O)c2ccc(Br)cc2)CC1
Inhibition (Plasmodium falciparum [1]): 91%
Inhibition (Plasmodium falciparum [2]): 0%
Inhibition (HepG2): 58%

CCOC(=O)c1ccc(NC(=O)Nc2ccc(-c3cccc(-c4nc5cc(F)ccc5[nH]4)c3)cc2)cc1
Inhibition (Plasmodium falciparum [1]): 100%
Inhibition (Plasmodium falciparum [2]): 100%
Inhibition (HepG2): 98%

Cn1cncc1C(=O)Nc1cccc(-c2csc(-c3nc4ccccc4[nH]3)c2)c1
Inhibition (Plasmodium falciparum [1]): 100%
Inhibition (Plasmodium falciparum [2]): 64%
Inhibition (HepG2): 15%

CCCN1CCCN(Cc2cccc(NC(=O)c3ccc(-c4ccccc4)cc3)c2)CC1.O=C(O)C(F)(F)F
Inhibition (Plasmodium falciparum [1]): 92%
Inhibition (Plasmodium falciparum [2]): 15%
Inhibition (HepG2): 34%

CCOC(=O)c1ccc(NC(=O)Nc2cccc(-c3cccc(-c4nc5cc(F)ccc5[nH]4)c3)c2)cc1
Inhibition (Plasmodium falciparum [1]): 100%
Inhibition (Plasmodium falciparum [2]): 100%
Inhibition (HepG2): 85%

COc1ccc(CNCc2ccc(F)cc2)cc1-c1ccc(S(=O)(=O)NCCN2CCCC2)c(C)c1.O=C(O)C(F)(F)F
Inhibition (Plasmodium falciparum [1]): 98%
Inhibition (Plasmodium falciparum [2]): 56%
Inhibition (HepG2): 55%

CS(=O)(=O)O.FC(F)(F)COc1ccc(CNCCCCCCNCc2ccc(OCC(F)(F)F)c3ccccc23)c2ccccc12
Inhibition (Plasmodium falciparum [1]): 100%
Inhibition (Plasmodium falciparum [2]): 93%
Inhibition (HepG2): 99%

CCCc1cc(NCc2ccncc2)nc(Nc2ccc(F)cc2)n1
Inhibition (Plasmodium falciparum [1]): 90%
Inhibition (Plasmodium falciparum [2]): 6%
Inhibition (HepG2): 9%

O=C(Nc1ccccc1)OCCOc1ccc(CC2SC(=O)NC2=O)cc1 (stereo not drawn)
Inhibition (Plasmodium falciparum [1]): 100%
Inhibition (Plasmodium falciparum [2]): 0%
Inhibition (HepG2): 1%
